{
  "source": "PubChem BioAssay (NCATS)",
  "key": {"[1]": {"assay": "Primary qHTS for inhibitors of nuclear receptor binding SET domain protein 2 (NSD2) in an isogenic RCH-ACV NSD2 p.E1099K mutant (9B) (AID 1645876); also: nearly all actives have a fitted effect of over 70% in size; also: potency is read from the fitted curve at half-maximal effect"}, "[2]": {"target": "Cytochrome P450 2C9 (Homo sapiens) (UniProt P11712)", "sequence (P11712 whole entry, looked up)": "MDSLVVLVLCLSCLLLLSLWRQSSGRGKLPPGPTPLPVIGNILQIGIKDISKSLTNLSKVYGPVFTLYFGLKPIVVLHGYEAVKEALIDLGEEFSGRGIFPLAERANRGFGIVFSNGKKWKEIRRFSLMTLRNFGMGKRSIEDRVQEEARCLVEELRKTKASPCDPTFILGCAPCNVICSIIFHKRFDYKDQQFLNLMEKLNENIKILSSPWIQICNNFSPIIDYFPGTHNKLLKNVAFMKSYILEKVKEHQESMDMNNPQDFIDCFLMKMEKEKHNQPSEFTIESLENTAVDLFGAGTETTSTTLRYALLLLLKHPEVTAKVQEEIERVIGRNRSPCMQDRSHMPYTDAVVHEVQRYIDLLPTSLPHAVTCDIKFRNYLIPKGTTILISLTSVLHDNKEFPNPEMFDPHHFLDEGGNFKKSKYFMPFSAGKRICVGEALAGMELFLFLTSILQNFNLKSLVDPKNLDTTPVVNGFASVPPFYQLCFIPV", "assay": "Cytochrome P450 family 2 subfamily C member 9 (CYP2C9) small molecule antagonists: luciferase biochemical (cell-free) qHTS assay (AID 1645842; active = well fitted curve in the direction sought with a large enough effect in the repeat runs; an effect the other way counts as inactive or inconclusive; also: nearly all actives have a fitted effect of over 55% in size; also: potency is read from the fitted curve at half-maximal effect)", "in_short": "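Luminescence, after 20 min with luciferin detection reagent, reflected CYP2C9 turnover during a 1 h NADPH-driven reaction at 37C. Enzyme-substrate mix contained 0.4% bovine serum albumin and was preincubated with compound 10 min at room temperature.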"}, "[3]": {"assay": "Primary qHTS for inhibitors of nuclear receptor binding SET domain protein 2 (NSD2) in an RCH-ACV wild type WT cells (2C) (AID 1645877); also: nearly all actives have a fitted effect of over 70% in size; also: potency is read from the fitted curve at half-maximal effect"}, "Papain (Carica papaya)": {"target": "Papain (Carica papaya) (UniProt P00784)", "sequence (P00784 whole entry, looked up)": "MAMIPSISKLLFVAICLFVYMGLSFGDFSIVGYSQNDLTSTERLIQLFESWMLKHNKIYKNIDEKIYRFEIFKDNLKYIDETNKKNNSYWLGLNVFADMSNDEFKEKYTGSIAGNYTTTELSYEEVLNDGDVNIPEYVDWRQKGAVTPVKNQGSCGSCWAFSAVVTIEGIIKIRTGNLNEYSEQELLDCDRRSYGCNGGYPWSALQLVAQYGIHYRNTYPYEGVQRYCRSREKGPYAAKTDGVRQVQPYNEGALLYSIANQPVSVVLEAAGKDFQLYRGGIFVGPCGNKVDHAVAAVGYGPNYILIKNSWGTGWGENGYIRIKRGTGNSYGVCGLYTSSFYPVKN", "assay": "Primary qHTS assay for inhibitors of the protease papain (AID 1645873);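 also: papain turnover of Z-FR-AMC read as the AMC fluorescence gain over 10 min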; also: potency is read from the fitted curve at half-maximal effect"}, "[4]": {"target": "Rap guanine nucleotide exchange factor 3 (Homo sapiens) (UniProt O95398)", "sequence (O95398 whole entry, looked up)": "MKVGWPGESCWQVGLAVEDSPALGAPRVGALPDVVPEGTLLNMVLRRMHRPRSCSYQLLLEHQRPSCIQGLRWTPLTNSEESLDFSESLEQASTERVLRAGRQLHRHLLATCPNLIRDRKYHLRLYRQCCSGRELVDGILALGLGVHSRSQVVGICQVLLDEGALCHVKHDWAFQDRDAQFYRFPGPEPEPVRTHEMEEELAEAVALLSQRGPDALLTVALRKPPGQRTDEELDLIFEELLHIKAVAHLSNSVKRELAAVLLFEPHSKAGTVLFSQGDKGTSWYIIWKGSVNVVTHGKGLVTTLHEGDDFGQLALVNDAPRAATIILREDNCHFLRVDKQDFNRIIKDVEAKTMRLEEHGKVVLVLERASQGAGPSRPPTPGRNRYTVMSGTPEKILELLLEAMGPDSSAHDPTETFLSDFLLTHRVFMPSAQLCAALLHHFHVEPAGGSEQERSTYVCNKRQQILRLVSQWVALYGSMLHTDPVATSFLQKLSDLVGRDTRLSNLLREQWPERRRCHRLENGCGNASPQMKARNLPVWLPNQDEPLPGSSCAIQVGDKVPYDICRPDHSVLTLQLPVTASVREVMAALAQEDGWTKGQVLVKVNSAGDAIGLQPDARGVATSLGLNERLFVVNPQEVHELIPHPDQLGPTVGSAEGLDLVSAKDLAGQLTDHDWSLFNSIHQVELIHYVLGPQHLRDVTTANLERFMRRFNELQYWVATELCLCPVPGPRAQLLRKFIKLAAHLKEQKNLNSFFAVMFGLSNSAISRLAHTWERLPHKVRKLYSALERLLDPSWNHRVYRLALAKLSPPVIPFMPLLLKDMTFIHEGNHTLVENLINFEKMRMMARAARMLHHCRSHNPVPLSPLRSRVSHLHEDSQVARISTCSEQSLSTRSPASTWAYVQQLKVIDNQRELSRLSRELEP", "assay": "Confirmatory qHTS for antagonist of cAMP-regulated guanine nucleotide exchange factor 3 (EPAC1) (AID 1645880); also: nearly all actives have a fitted effect of over 55% in size; also: potency is read from the fitted curve at half-maximal effect", "in_short": "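Nucleotide exchange uses 100 nM EPAC1, 250 nM RAP1B-BODIPY-GDP and 50 uM GDP, with compounds in a concentration-titration series. After 5 min at room temperature, fluorescence (480 nm ex/540 nm em) is read every 5 min for 30 min. Data are normalized to control ATA and DMSO.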"}, "[5]": {"target": "Rap guanine nucleotide exchange factor 3 (Homo sapiens) (UniProt O95398)", "assay": "Confirmatory qHTS for agonist of cAMP-regulated guanine nucleotide exchange factor 3 (EPAC1) (AID 1645881);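 also: EPAC1 catalysed release of BODIPY-GDP from Rap1B seen as fluorescence loss; nearly all actives have a fitted effect of over 75% in size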"}, "[6]": {"target": "Rap guanine nucleotide exchange factor 4 (Homo sapiens) (UniProt Q8WZA2)", "sequence (Q8WZA2 whole entry, looked up)": "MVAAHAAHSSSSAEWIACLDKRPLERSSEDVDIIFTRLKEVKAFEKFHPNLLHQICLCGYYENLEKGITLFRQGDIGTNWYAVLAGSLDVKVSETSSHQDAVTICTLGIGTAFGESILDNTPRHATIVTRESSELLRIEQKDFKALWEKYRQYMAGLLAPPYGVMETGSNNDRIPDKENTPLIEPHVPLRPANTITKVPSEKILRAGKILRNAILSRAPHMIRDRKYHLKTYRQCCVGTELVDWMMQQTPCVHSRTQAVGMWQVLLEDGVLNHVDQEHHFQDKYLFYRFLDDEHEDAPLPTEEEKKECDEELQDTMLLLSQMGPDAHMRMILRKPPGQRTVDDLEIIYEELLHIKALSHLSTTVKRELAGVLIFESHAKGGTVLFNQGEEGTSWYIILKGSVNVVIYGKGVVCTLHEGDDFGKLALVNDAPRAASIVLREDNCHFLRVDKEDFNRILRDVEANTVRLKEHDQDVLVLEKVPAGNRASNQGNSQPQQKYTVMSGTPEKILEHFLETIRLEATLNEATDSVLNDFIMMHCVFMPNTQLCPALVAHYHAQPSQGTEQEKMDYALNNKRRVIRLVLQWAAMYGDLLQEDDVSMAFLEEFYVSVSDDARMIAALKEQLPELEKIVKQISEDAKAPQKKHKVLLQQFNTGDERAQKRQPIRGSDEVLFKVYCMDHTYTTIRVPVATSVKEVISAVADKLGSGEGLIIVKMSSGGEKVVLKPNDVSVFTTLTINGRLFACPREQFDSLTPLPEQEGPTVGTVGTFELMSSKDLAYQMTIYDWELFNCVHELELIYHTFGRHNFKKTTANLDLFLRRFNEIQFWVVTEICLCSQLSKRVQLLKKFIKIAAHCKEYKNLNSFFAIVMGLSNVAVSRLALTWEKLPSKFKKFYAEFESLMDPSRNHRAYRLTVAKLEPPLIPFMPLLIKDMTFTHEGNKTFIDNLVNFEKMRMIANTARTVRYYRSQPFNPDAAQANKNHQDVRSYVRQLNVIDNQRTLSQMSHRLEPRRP", "assay": "Confirmatory qHTS for agonist of cAMP-regulated guanine nucleotide exchange factor 4 (EPAC2) (AID 1645884);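 also: nucleotide exchange releases bodipy-GDP from Rap1 and this lowers its fluorescence; nearly all actives have a fitted effect of over 65% in size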"}},
  "note": "Values joined by “and” are separate entries in the source; they are usually repeats but may differ in a detail not shown here. Identical values can stand only once. Inconclusive results are not listed. Where a call stands in place of a potency, no number is given. A structure can be active in one record and inactive in another. Unmarked numbers belong to inactive results. Active and inactive are the calls of the source. Unless noted, calls follow the shape of the dose curve; as a rule, active = well fitted curve in the direction sought with a large enough effect; inconclusive = small, poorly fitted or top-dose-only effect, or another doubt; inactive = no such curve, though single readings can be large; an effect the other way counts as inactive or inconclusive.",
  "data": [
    {"smiles": "CCCn1c(=O)c2[nH]c(C34CC5CC3C[C@@H](C5)C4)nc2n(CCC)c1=O", "values": [
      {"measurement": "Potency", "setting": "[1]", "result": "inactive"}
    ]},
    {"smiles": "CC[C@H](Nc1ncnc2nc[nH]c12)c1nc2cccc(F)c2c(=O)n1-c1ccccc1", "values": [
      {"measurement": "Potency", "setting": "[1]", "result": "164 nM (active) and 833 nM (active)"},
      {"measurement": "activity change, negative = viability loss", "setting": "[1]", "result": "-6.84% [at 9.23 µM]"}
    ]},
    {"smiles": "CNC(=O)c1ccccc1Sc1ccc2c(/C=C/c3ccccn3)n[nH]c2c1", "values": [
      {"measurement": "Potency", "setting": "[2]", "result": "3.47 µM (active)"},
      {"measurement": "Potency", "setting": "[1]", "result": "750 nM (active) and 916 nM (active) and 4.17 µM (active)"},
      {"measurement": "Potency", "setting": "[3]", "result": "531 nM (active) and 1.03 µM (active) and 833 nM (active)"}
    ]},
    {"smiles": "Cc1n[nH]c(C)c1Cc1sc2c(c1C(=O)N1C[C@H](O)CO1)c(=O)n(C)c(=O)n2CC(C)C", "values": [
      {"measurement": "Potency", "setting": "[1]", "result": "inactive"}
    ]},
    {"smiles": "Nc1nccc(-c2ccc3noc(-c4ccc(Cl)cc4)c3c2)n1", "values": [
      {"measurement": "Potency", "setting": "[1]", "result": "inactive"}
    ]},
    {"smiles": "O=NN(CCCl)C(=O)NCCCl", "values": [
      {"measurement": "Potency", "setting": "Papain (Carica papaya)", "result": "inactive"},
      {"measurement": "Potency", "setting": "[1]", "result": "inactive"}
    ]},
    {"smiles": "Cc1cn[nH]c1", "values": [
      {"measurement": "Potency", "setting": "Papain (Carica papaya)", "result": "inactive"},
      {"measurement": "Potency", "setting": "[1]", "result": "inactive"}
    ]},
    {"smiles": "O=C(NOC[C@H](O)CO)c1ccc(F)c(F)c1Nc1ccc(I)cc1F", "values": [
      {"measurement": "Potency", "setting": "[2]", "result": "16.9 µM (active)"},
      {"measurement": "Potency", "setting": "[1]", "result": "inactive"}
    ]},
    {"smiles": "Cc1cc2c(C(C)C)c(O)c(O)c(C=O)c2c(O)c1-c1c(C)cc2c(C(C)C)c(O)c(O)c(C=O)c2c1O", "values": [
      {"measurement": "Potency", "setting": "Papain (Carica papaya)", "result": "12.6 µM (active)"},
      {"measurement": "Potency", "setting": "[1]", "result": "10.5 µM (active)"},
      {"measurement": "Potency", "setting": "[3]", "result": "9.34 µM (active)"}
    ]},
    {"smiles": "CCOC(=O)N1CCC(=C2c3ccc(Cl)cc3CCc3cccnc32)CC1", "values": [
      {"measurement": "Potency", "setting": "Papain (Carica papaya)", "result": "inactive"},
      {"measurement": "Potency", "setting": "[4]", "result": "inactive"},
      {"measurement": "outcome", "setting": "[5]", "result": "inactive"}
    ]},
    {"smiles": "Oc1cccc(-c2nc(N3CCOCC3)c3oc4ncccc4c3n2)c1", "values": [
      {"measurement": "Potency", "setting": "[1]", "result": "0.118 µM (active)"}
    ]},
    {"smiles": "CCC(C)N(C)C(=O)c1cc2ccccc2c(-c2ccccc2Cl)n1", "note": "(centres undefined)", "values": [
      {"measurement": "Potency", "setting": "Papain (Carica papaya)", "result": "inactive"}
    ]},
    {"smiles": "CC(C)(C)OC(=O)CN(Cc1ccc(Cl)cc1)Cc1ccc([N+](=O)[O-])s1", "values": [
      {"measurement": "Potency", "setting": "[1]", "result": "inactive"}
    ]},
    {"smiles": "COc1cc(Nc2ncc3c(n2)-c2ccc(Cl)cc2C(c2c(F)cccc2OC)=NC3)ccc1C(=O)O", "values": [
      {"measurement": "Potency", "setting": "[2]", "result": "inactive"},
      {"measurement": "Potency", "setting": "[1]", "result": "115 nM (active) and 20.5 nM (active) and 66.1 nM (active)"},
      {"measurement": "Potency", "setting": "[3]", "result": "91.6 nM (active) and 29 nM (active) and 37.2 nM (active)"}
    ]},
    {"smiles": "O=c1n(CCCN2CCN(c3cccc(Cl)c3)CC2)nc2ccccn12", "values": [
      {"measurement": "Potency", "setting": "[2]", "result": "inactive"},
      {"measurement": "Potency", "setting": "[3]", "result": "inactive"}
    ]},
    {"smiles": "CCCCNc1cc(C(=O)O)cc(S(N)(=O)=O)c1Oc1ccccc1", "values": [
      {"measurement": "Potency", "setting": "Papain (Carica papaya)", "result": "20 µM (active)"},
      {"measurement": "Potency", "setting": "[1]", "result": "inactive"},
      {"measurement": "Potency", "setting": "[3]", "result": "inactive"}
    ]},
    {"smiles": "CCN(c1ccccc1)c1cc(NC)[n+](C)c(C)n1", "values": [
      {"measurement": "Potency", "setting": "[1]", "result": "inactive"}
    ]},
    {"smiles": "CC(C)(Sc1ccc(CCN(CCCCC2CCCCC2)C(=O)NC2CCCCC2)cc1)C(=O)O", "values": [
      {"measurement": "Potency", "setting": "[1]", "result": "inactive"},
      {"measurement": "Potency", "setting": "[3]", "result": "inactive"},
      {"measurement": "Potency", "setting": "[4]", "result": "28 µM (active) and 42.6 µM (active)"},
      {"measurement": "outcome", "setting": "[5]", "result": "inactive"},
      {"measurement": "outcome", "setting": "[6]", "result": "inactive"}
    ]},
    {"smiles": "COc1ccccc1[C@H](c1cccc2ccccc12)[C@@](C)(C#N)C(=O)N1CCC(c2cccc(C(F)(F)F)c2)CC1", "values": [
      {"measurement": "Potency", "setting": "[1]", "result": "inactive"},
      {"measurement": "Potency", "setting": "[3]", "result": "inactive"}
    ]},
    {"smiles": "CCN(CC)CCCC(C)Nc1ccnc2cc(Cl)ccc12", "note": "(centres undefined)", "values": [
      {"measurement": "Potency", "setting": "[1]", "result": "inactive"},
      {"measurement": "Potency", "setting": "[3]", "result": "inactive"}
    ]},
    {"smiles": "NC(=O)c1ccc(I)c([N+](=O)[O-])c1", "values": [
      {"measurement": "Potency", "setting": "[1]", "result": "18.6 µM (active)"},
      {"measurement": "Potency", "setting": "[3]", "result": "16.6 µM (active)"}
    ]},
    {"smiles": "O=C(O)[C@@H](c1ccc(OCc2ccc3ccccc3n2)cc1)C1CCCC1", "values": [
      {"measurement": "Potency", "setting": "[1]", "result": "inactive"},
      {"measurement": "Potency", "setting": "[3]", "result": "inactive"}
    ]},
    {"smiles": "Cc1c(CCOc2ccc(C(=O)O)cc2)c2cc(Cl)ccc2n1C(c1ccccc1)c1ccccc1", "values": [
      {"measurement": "Potency", "setting": "[1]", "result": "inactive"},
      {"measurement": "Potency", "setting": "[3]", "result": "inactive"}
    ]},
    {"smiles": "CN([C@@H](Cc1ccc(OS(=O)(=O)c2cccc3cnccc23)cc1)C(=O)N1CCN(c2ccccc2)CC1)S(=O)(=O)c1cccc2cnccc12", "values": [
      {"measurement": "activity change, negative = viability loss", "setting": "[1]", "result": "7.52% [at 4.96 µM]"},
      {"measurement": "activity change, negative = cell killing", "setting": "[3]", "result": "9.55% [at 4.96 µM]"}
    ]}
  ]
}
